In the library only some 8% were active in any assay of this set; here they are far more common.
HT1080 IDH1KD tx: qHTS for induction of synthetic lethality in tumor cells producing 2HG: qHTS for the HT-1080-IDH1KD cell line | AID 686971, 2013 | Potency, µM (titrated, usually from 46.1 µM), usual class: cytotoxic | 2% of 360,000 active | HT-1080 IDH1 knockdown viability, ATP luminescence, 48 h
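CellTiter-Glo luminescence after 48 h compound exposure at 37 degrees C of IDH1-knockdown HT-1080 cells in 5% FBS RPMI. %Activity scaled between DMSO wells and cell-free media wells, with curves fitted and assigned curve classes.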
SW480 rerep: A quantitative high throughput screen for small molecules that induce DNA re-replication in SW480 colon adenocarcinoma cells. Potency, µM (titrated, usually from 46.1 µM), usual class: activators. 1.8% of 340,000 active. SW480 DNA re-replication, Hoechst DNA content imaging, 48 h; further: nearly all actives have a fitted effect of over 55% in size
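Image-based read-out: total Hoechst fluorescence of nuclei (405 nm excitation, 500-530 nm emission), with hits raising the fraction of high-intensity nuclei. SW480 colon cells incubated 48 hr with compounds at 37 C.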
KB-V1 cytotox: qHTS assay for MDR1-selective chemotherapeutics: Primary screen using the drug-selected MDR subline cells KB-V1 | Potency, µM (highest dose often 46.1 µM), actives largely listed as cytotoxic | 3.4% of 400,000 active | KB-V1 MDR cells viability, CellTiter-Glo, 72 h; further: nearly all actives have a fitted effect of over 60% in size
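KB-V1, DMEM (no phenol red) + 10% FBS; cpd pin-transferred, titration series; 72 h, 37 degrees C; CellTiter-Glo, luminescence. Data normalized, curve-fit.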
MCF10A rereplic: A quantitative high throughput screen for small molecules that induce DNA re-replication in MCF 10a normal breast cells; MCF 10A DNA re-replication, Hoechst nuclear intensity, 48 h; Potency, µM (series often up to 46.1 µM), most hits filed as activators; 2.9% of 350,000 active; AID 624296, 2012; further: nearly all actives have a fitted effect of over 50% in size
KB-3-1 tox: qHTS assay for MDR1-selective chemotherapeutics: Primary screen using the parental adenocarcinoma cell KB-3-1. KB-3-1 viability, CellTiter-Glo ATP luminescence, 72 h. Potency, µM (titrated, usually from 46.1 µM), actives largely listed as cytotoxic. 1.4% of 400,000 active. AID 1347075, 2019; further: nearly all actives have a fitted effect of over 60% in size
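Here the drug-naive KB-3-1 line serves as comparator for MDR sub-line selectivity; cells received compound titrations, 72 h at 37 °C, then CellTiter-Glo readout.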
HT1080-NT tox: qHTS for induction of synthetic lethality in tumor cells producing 2HG: qHTS for the HT-1080-NT fibrosarcoma cell line | 1.6% of 360,000 active | HT-1080-NT fibrosarcoma viability, CellTiter-Glo ATP luminescence, 48 h | Potency, µM (top dose mostly 46.1 µM), actives largely listed as cytotoxic;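 further: NT is the 2HG producing partner of a matched IDH1 knockdown line; nearly all actives have a fitted effect of over 55% in size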
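Viability of the 2HG-overproducing fibrosarcoma line after 48 hours of compound exposure at 37 degrees C was determined by luminescence with CellTiter-Glo, and concentration-effect curves were then fitted and categorized.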
Numbers stand for hits; n = inactive; u = inconclusive; x = no result shown. The call rests on the fitted dose curve; in most records, active means well fitted curve in the direction sought with a large enough effect; inconclusive means small, poorly fitted or top-dose-only effect, or another doubt; inactive means no such curve, though single readings can be large; an effect the other way counts as inactive or inconclusive.

SMILES | HT1080 IDH1KD tx | SW480 rerep | KB-V1 cytotox | MCF10A rereplic | KB-3-1 tox | HT1080-NT tox
CC(=O)c1cccc(NS(=O)(=O)c2ccc(-c3cnc(C4CC4)o3)cc2)c1 | u | n | u | n | u | 21µM
Cc1ccc(CCNc2ncnc(Cl)c2N)cc1 | u | n | u | n | u | 0.65µM
Cc1cc(NCc2ccccn2)n2nc(C)c(-c3ccc(Cl)cc3)c2n1 | 21µM | n | u | u | n | u
CC(C)(C)C(=O)Nc1ccc(C(=O)OC2CCCCC2)cc1 | u | n | u | n | n | 12.6µM
O=C1C(Cc2ccccc2)C(c2ccccc2)N1c1ccccc1 (stereo not drawn) | n | n | 18µM | u | 21µM | n
COc1cccc(C(=O)Nc2ccccc2-c2nnc(-c3cccc(OC)c3)o2)c1 | x | x | n | x | n | x
CCOC(=O)c1ccccc1NC(=O)CN1CCCN(Cc2cccc(Cl)c2)S1(=O)=O | x | x | n | x | n | x
C=C[C@H](CC(C)C)N(Cc1ccccc1)S(=O)(=O)N(Cc1ccccc1)[C@H](C=C)CC(C)C | x | x | n | x | n | x
Cc1ccc(NC(=O)CC2CCCC2)c(Br)c1 | n | u | n | n | n | n
Cc1ccc(-c2cc(NC(=O)COc3ccc(Cl)cc3C)on2)cc1 | x | x | u | x | n | x
CSc1ccc(-c2nc(CSCC(=O)NCCCN3CCCC3=O)c(C)o2)cc1 | n | u | n | n | n | n
COc1ccc(-c2csc(NC(=O)c3ccccc3NS(=O)(=O)c3ccc(C)cc3)n2)cc1 | u | n | 2.3µM | u | 2.6µM | u
COC(=O)c1cc(NS(=O)(=O)c2cc(Br)cc3c2N(C(C)=O)CC3)cc(C(=O)OC)c1 | x | x | n | x | n | x
CCOC(=O)c1[nH]c(C(=O)O)c(OC(=O)CC)c1C | u | n | n | n | n | n
COc1ccc(-c2cc3nc(C)c(CCC(=O)NCc4ccco4)c(C)n3n2)c(OC)c1 | n | n | 4.6µM | n | n | n
Cc1ccc(-n2cc(C(=O)c3ccc(N4CCN(C)CC4)cc3)nn2)cc1Cl | n | n | n | 0.73µM | n | n
CC(C)=CCSc1nnc(CCNC(=O)OC(C)(C)C)o1 | n | n | 21µM | n | n | n
COc1ccc(NC(=O)C2CC(c3ccccc3O)=NO2)cc1OC (stereo not drawn) | n | n | n | n | n | n
Cc1ccc(NC(=O)CCSc2nnc(-c3ccco3)o2)cc1 | n | n | 23µM | n | u | n
Cc1oc(-c2ccc(Cl)cc2)nc1CN1CCC(C(=O)NCc2ccco2)CC1 | n | u | 9.2µM | n | n | n
COc1ccc(N2CC(NC(=O)c3c(F)cccc3Cl)CC2=O)cc1OC (stereo not drawn) | x | x | n | x | n | x
Cc1nc2c3ccccc3nc(NNC(=O)CCC(=O)N3CCN(c4cccc(Cl)c4)CC3)n2n1 | x | x | n | x | n | x
NC(c1ccccc1)c1cccs1 (stereo not drawn) | n | x | n | x | n | n
O=C(Nc1ccc(-c2nc3ccccc3[nH]2)cc1)C1CCCO1 (stereo not drawn) | 11µM | n | u | n | u | 10µM
Cc1ccc2nc(-c3ccccn3)c(NC3CCCC3)n2c1 | u | 16µM | n | u | n | u
CCCCOc1ccc(NC(=O)Nc2nnc(C)s2)cc1 | n | n | n | n | n | n
Cc1ccc2c(CN(C)Cc3cccc(Cl)c3)cc(=O)oc2c1C | u | n | u | 21µM | u | n
COC(=O)c1cccnc1-n1c(=O)c2cccnc2n(Cc2ccc(Cl)cc2)c1=O | n | n | 23µM | n | u | n
O=C(Cn1c(=O)c2sccc2n(Cc2ccc([N+](=O)[O-])cc2)c1=O)NCCc1ccccc1 | n | n | n | n | n | n

Compound activity: PubChem, National Center for Advancing Translational Sciences (NCATS)
